# Screening data deposited in PubChem BioAssay by National Center for Advancing Translational Sciences (NCATS).
# Compounds with a hit are over-represented: about 6.3% of the library has one in this group of screens.
# VP16 counter = counter-screen for ROR gamma inhibitors: Gal4-VP16 reporter; Drosophila S2 Gal4-VP16 UAS-luciferase, luminescence, 20 h; Potency, µM (top dose mostly 53.6 µM), without a hit: at the highest dose activity, negative = inhibition, most hits filed as inhibitors; actives 3.5% (n = 310,000);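 note: Gal4-VP16 expression switched on by copper sulfate through the metallothionein promoter; % is set by controls: 0 for no effect and ±100 for the full control effect; nearly all actives have a fitted effect of over 50% in size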
# S2 tox = cell viability loss in ATXN counter-screen; S2 cells (HEK-293 line with an ATXN2-luciferase reporter) viability, CellTiter-Fluor protease fluorescence, 24 h; actives 0.49% (n = 400,000); AID 651635; Potency, µM (top dose mostly 56.7 µM), actives largely listed as cytotoxic; note: nearly all actives have a fitted effect of over 40% in size
# TGFb SMAD3 inh = inhibitors of TGF-b signaling; Potency, µM (titrated, usually from 46.1 µM), without a hit: at the top dose activity, negative = inhibition, usual class: inhibitors; actives 1.2% (n = 410,000); AID 588855; HepG2 CAGA-GFP TGF-b/SMAD3 reporter, GFP fluorescence, 18 h; TGF-beta stimulated, 500 pg/mL final; note: % is set by controls: 0 for no effect and ±100 for the full control effect; nearly all actives have a fitted effect of over 65% in size
#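 HEPG2 CAGA-GFP reporter cells (1000/well, DMEM with 1% FBS) received compounds, then recombinant TGF-beta at 500 pg/mL final for 18 hours at 37 degrees C. Per-cell GFP summed per well was normalised to unstimulated and stimulated DMSO controls before curve fitting.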
# RORg inh = ROR gamma (mouse) transcription inhibition. P51450. Drosophila S2 Gal4-RORgamma UAS-luciferase reporter, 20 h. Potency, µM (series often up to 53.6 µM), without a hit: top-dose activity change, negative = inhibition, most hits filed as inhibitors. actives 5.4% (n = 310,000); note: % is set by controls: 0 for no effect and ±100 for the full control effect; nearly all actives have a fitted effect of over 60% in size
# Target sequence (P51450 whole entry, looked up, the tested form may be a part): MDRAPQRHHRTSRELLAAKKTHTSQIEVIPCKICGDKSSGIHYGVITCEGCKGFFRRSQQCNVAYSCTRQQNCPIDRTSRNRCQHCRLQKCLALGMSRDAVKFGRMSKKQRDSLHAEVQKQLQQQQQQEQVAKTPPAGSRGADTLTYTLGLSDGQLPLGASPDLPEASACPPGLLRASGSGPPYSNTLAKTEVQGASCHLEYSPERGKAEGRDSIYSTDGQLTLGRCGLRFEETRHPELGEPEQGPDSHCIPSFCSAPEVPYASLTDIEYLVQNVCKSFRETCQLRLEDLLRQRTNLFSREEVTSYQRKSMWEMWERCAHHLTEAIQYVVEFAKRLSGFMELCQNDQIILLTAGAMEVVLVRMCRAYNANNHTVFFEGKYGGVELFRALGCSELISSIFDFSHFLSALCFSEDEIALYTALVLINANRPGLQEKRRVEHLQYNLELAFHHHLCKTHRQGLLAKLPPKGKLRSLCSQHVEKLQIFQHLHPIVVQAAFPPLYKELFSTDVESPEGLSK
#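 Drosophila S2 cells stably expressing Gal4-DBD/mouse RORγ fusion under metallothionein promoter plus UAS-luciferase; compound 1 h, then 700 uM CuSO4 induction for 20 h at ambient temperature; inhibition read as reduced luminescence.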
# ATXN2 expr inh = reduces ATXN2 reporter expression in HEK-293 cells; HEK-293 ATXN2-luciferase reporter, luminescence, 24 h; Potency, µM (top dose mostly 57 µM), without a hit: at the top dose activity change, negative = inhibition, most hits filed as inhibitors; actives 0.72% (n = 360,000); note: % is set by controls: 0 for no effect and ±100 for the full control effect; nearly all actives have a fitted effect of over 55% in size
#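 qHTS (up to 57 uM final) was run with 24 h compound exposure of reporter cells at 37 °C. Each well was multiplexed: SteadyGlo luminescence measured ATXN2-luciferase expression after a fluorogenic Gly-Phe-AFC viability readout (25 uM final).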
# HepG2 tox = HepG2 cytotoxicity, counter-screen for TGF-b inhibitors; HepG2 CAGA-GFP viability, ATP luminescence, 18 h; Potency, µM (top dose mostly 46.1 µM), for the others: at the highest dose activity change, negative = cytotoxicity, actives largely listed as cytotoxic; actives 0.76% (n = 410,000)
#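 CellTiter-Glo luminescence gave cytotoxicity after 18 hours at 37 degrees C. The cells were HepG2 CAGA-GFP in 1% FBS DMEM, stimulated with 500 pg/mL TGF-beta after compound addition. %Activity was normalised to no-cell wells (complete cell-killing) and DMSO (no toxicity), and curves were fitted and classified.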
# Numbers without * were called inactive; i = inactive; u = inconclusive; x = not tested or not shown; ! = a repeat was not active. Calls come from the whole dose curve; as a rule, active = well fitted curve in the direction sought with a large enough effect; inconclusive = small, poorly fitted or top-dose-only effect, or another doubt; inactive = no such curve, though single readings can be large; an effect the other way counts as inactive or inconclusive. Potency is the fitted concentration of half-maximal effect.
SMILES,VP16 counter,S2 tox,TGFb SMAD3 inh,RORg inh,ATXN2 expr inh,HepG2 tox
CCOCc1cc(CN2CCN(c3cccc(Cl)c3)CC2)c(O)c2ncccc12,x,x,2µM*,x,x,-22.2%
COc1ccc(OCCn2c(N)nc3ccccc32)cc1,-6.2%,i,31.6%,-29.1%,-20.2%,-2.7%
CN(C)c1ccc(-c2ccc3ncnc(N(C)Cc4ccco4)c3c2)cc1,6.7%,x,x,4.1%,x,x
CC(=O)Oc1c(-c2ccc(Br)o2)oc2ccccc2c1=O,7.08µM*,x,u,7.08µM*,u,-30.0%
Cc1cc2ccccc2n1CCNC(=O)C(C)Oc1ccccc1 (configuration not stated),u,i,0.1%,7.08µM*,-11.5%,-17.7%
Cc1nc2nc[nH]c2cc1Br,-0.4%,i,10.3%,0.4%,-5.0%,-11.0%
COc1ccc(/C=C/C(=O)c2cc(Cl)ccc2O)c(OC)c1,28.9%,i,-10.9%,14.3%,32.3%,-2.4%
Cc1ccc(S(=O)(=O)N2CCOCC2)cc1C(=O)NC(=S)N1CC(C)OC(C)C1 (configuration not stated),15.8µM*,i,-9.3%,4.47µM*,x,21.5%
CCc1nc(N2CCCCC2C)c2oc3ccccc3c2n1 (configuration not stated),u,u,-13.5%,17.8µM*,u,-57.0%
CCC/C=C/c1ccc(CN2C(CC(C)C)C(=O)N(Cc3cn(CCC4OCCO4)nn3)CCS2(=O)=O)cc1 (configuration not stated),x,x,u,x,u,-81.4%
CCc1nc(N2CCCCC2)c2oc3ccccc3c2n1,-22.9%,i,9.4%,15.8µM*,-16.3%,-48.5%
COc1ccc(NC(=O)C(=O)NCC(c2cccnc2)N2CCc3ccccc3C2)cc1 (configuration not stated),x,x,u,x,x,-8.0%
Cc1c(-c2ccccc2)c(=O)oc2c(CN3CCCC3)c(O)ccc12,x,x,-18.2%,x,x,-12.1%
O=C(NCCc1ccc(O)cc1)c1ccc(Cl)cc1,u,i,0.0%,1.58µM*,54.4%,8.4%
CCC(=O)N[C@H]1CC[C@H](C(=O)N(C)c2ccc(-c3nc4ccccc4o3)cc2)C1,x,x,x,x,22.9%,x
CCn1c2ccccc2c2nnc(N3CCN(c4cccc(Cl)c4)CC3)nc21,x,x,-24.7%,x,x,-32.8%
CCCCn1nnnc1C(c1cc2ccccc2o1)N(Cc1ccccc1)Cc1ccccc1 (configuration not stated),x,i,x,x,-6.8%,x
O=C1Nc2cc(C(=O)NCCN3CCCCCC3)ccc2S/C1=C\c1ccccc1,u,u,u,u,x,14.1µM*
CN1CCN(c2ccc(NC(=O)c3ccc4ccccc4c3)cc2)CC1,u,i,-0.7%,11.2µM*,14.1µM*,-8.5%
COc1ccc(C2(C(=O)NCCCN3CCOCC3)CCOCC2)cc1,-5.0%,i,u,3.55µM*,4.8%,-1.7%
CCc1cc2c(N3CCCCC3)ncnc2s1,35.5µM*,u,u,u,-8.8%,-7.7%
CCCSc1ncc(Cl)c(C(=O)Nc2ccc(OC)cc2OC)n1,x,x,x,x,x,-9.2%
O=c1[nH]/c(=C/c2ccc3c(c2)OCO3)c(=O)[nH]/c1=C\c1ccc2c(c1)OCO2,x,x,-0.2%,x,x,-29.4%
O=C(N/N=C/c1cccs1)C1COc2ccccc2O1 (configuration not stated),u,i,4.0%,u,-7.4%,-4.0%
Cc1cc(C)c(C(=O)/C=C/c2ccc(C(C)C)cc2)c(=O)[nH]1,31.6µM*,u,u,u,u,-61.9%
SMILES,VP16 counter,S2 tox,TGFb SMAD3 inh,RORg inh,ATXN2 expr inh,HepG2 tox
CC1CCCCC1NC(=O)NC(=O)COC(=O)c1nccnc1N (configuration not stated),x,u,-15.2%,x,4.3%,-2.9%
O=C(O)CNC(=S)N(Cc1ccccc1)Cc1ccccc1F,1.0%,i,11.1%,11.0%,4.1%,4.4%
CCCCn1c(N)c(C(=S)NC(=O)CC(C)(C)C)c(=O)n(C)c1=O,0.708µM*,u,u,1.26µM*,-29.4%,-47.7%
CN(C)c1ccc(/C=N/n2c(COc3ccccc3)n[nH]c2=S)cc1,3.98µM*,i,-12.3%,3.16µM*,-2.7%,23.0%
CS(=O)(=O)NNC(=O)c1cc2cc3ccccc3nc2s1,-21.0%,i,-1.3%,-10.6%,9.5%,-0.4%
CC(=O)Nc1nonc1-c1nnc(SCC(=O)Nc2ccc(C)cc2C)n1C,x,i,-1.6%,x,5.6%,3.2%
Cc1noc2ncnc(N3CCCC(C(=O)Nc4cccc(C(F)(F)F)c4)C3)c12 (configuration not stated),x,x,u,x,20µM*,-13.2%
Cc1cc(NC(=O)CCCn2c(C)c3cnn(-c4ccccc4)c(=O)c3c2C)ccc1Br,x,x,7.08µM*,x,x,10.4%
O=C(COC(=O)CN1C(=O)c2ccccc2C1=O)Nc1ccccc1C(F)(F)F,x,i,-4.1%,x,x,-3.8%
O=C(c1cc(-c2ccc3c(c2)OCO3)on1)N1CCCCC1,11.2µM*,i,9.6%,u,u,30.0%
CCOc1ccc(-c2n[nH]c3c2C(c2cccs2)N(c2ccc(Br)cc2)C3=O)cc1 (configuration not stated),x,x,6.31µM*,x,x,-61.1%
N#C/C(=C\c1cccs1)C(=O)Nc1nccs1,u,u,-8.4%,7.08µM*,4.4%,-4.8%
Cc1c(C(=O)NCCCc2ccncc2)cnn1-c1ncc2c(n1)-c1ccccc1CC2,x,i,x,x,x,x
COc1cccc(N/C(SCc2cccc([N+](=O)[O-])c2)=C(/C#N)C(N)=O)c1,-19.7%,i,u,u,-22.8%,14.1µM*
COCCCn1c(=S)[nH]c2sc3c(c2c1=O)CCCC3,1µM*,i,2.4%,0.794µM*,-21.3%,-0.1%
COc1ccc(-c2nnc3n2N=C(C)CS3)cc1,0.9%,i,1.8%,-0.6%,8.4%,-13.8%
